We go through 40 sequences from the supplement of paper PMC10338343.

± gives the standard deviation. Bounds are passed on as bounds.

In the assay the test system is EfPiwi piRISC loaded with piRNA #1 (26 nt). As to the kind of experiment: pre-steady-state target cleavage rate (min^-1); auxiliary factor: 500 nM Ephydatia muelleri Gtsf1; guide: piRNA #1 5'p-UGAGGUAGUAGGUUGUAUAGUAUCCA; MIWI and MILI are mouse PIWI proteins and EfPiwi is from a freshwater sponge; tags in brackets are library labels; higher = faster piRNA-guided slicing of the target. An outline of the steps: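 The pre-steady-state cleavage rate came from a burst-and-steady-state fit to pooled data from three Cleave-'n-Seq trials, in which uncleaved targets were sequenced and normalised to depth and to weakly complementary targets. Each reaction held 0.1 nM transcribed, DNA-blocked target RNA library and 1 nM active affinity-purified piRISC carrying one synthetic guide, with or without 500 nM GTSF1 partner protein, in HEPES–potassium acetate buffer at 33 °C for 0–8 or 0–960 min. k3 was capped at 0.0001 min^-1.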
Take “GGAGAGGAUACUAUACAACCUACUAGGAGA [g6:g25:cont:t1A]”: the “pre-steady-state target cleavage rate” value was 0.00363 ± 0.0023. The result for GGAGAGGAUACUAUACAACCUACUUGGUCA reads 0.00425 ± 0.0034.

For the sequence GGAGACCUAUGUAUACAACCAAGUACCUCA, the “pre-steady-state target cleavage rate” value was less than 0.0001. Next, GGAGACCUUACUAUACAACCUACUACGUCA: 0.00584 ± 0.0027; GGAGACCUAUGAUAUGUUCCUACAACGUCA: less than 0.0001; GGAGAGGAUACUAUACAACCUUCUAGCUCA: 0.00404 ± 0.0021.

As for GGAGACGAUACUAUACAACCUUCUACCUGA, the “pre-steady-state target cleavage rate” value amounted to 0.0056 ± 0.0024. For the sequence GGAGACGAUACUUUACAACCUACUACCUCA, the “pre-steady-state target cleavage rate” value turned out to be 0.00691 ± 0.0033.

Take GGAGACCUAUGUAUACAACCUGACUACCUCA: the “pre-steady-state target cleavage rate” value is less than 0.0001. For GGAGAGGAUACUAUACAACCUAGUACCACA, the “pre-steady-state target cleavage rate” value turned out to be 0.00381 ± 0.0016. Consider GGAGUGGAGACUAUACAACCUACUACCUCA, for which the “pre-steady-state target cleavage rate” value is 0.0807 ± 0.031. The result for GGAGACGAUAGUAUACAUCCUACUACCUCA reads 0.00323 ± 0.0026; that for GGAGUGGAUACUAUACAACCUAGUUCCUCA, 0.00239 ± 0.0021. For the sequence GGAGACCAUACUAUACAACCUACUUCCACA, the “pre-steady-state target cleavage rate” value worked out at 0.0032 ± 0.0032. The result for GGAGACCUAACUAUACAACCUAGUACCACA reads 0.00588 ± 0.0049; that for GGAGAGGAUACUAUACAGCCUACUACCUCA, 0.105 ± 0.04. In the case of GGAGUGGACUACUAUACAACCUACUACCUCA, the “pre-steady-state target cleavage rate” value is 0.0107 ± 0.0041. Next, GGAGACGAUACUAUACAACCGACUACCUCA: 0.00284 ± 0.002; GGAGACGAUACUAUACUAACCUACUACCUCA: 0.00448 ± 0.0044; GGAGUGGAUACUAUACAACCUACUAGGUCA: 0.00356 ± 0.002.

Regarding GGAGAGGAUACUAUACGAACCUACUACCUCA, the “pre-steady-state target cleavage rate” value worked out at 0.0069 ± 0.0052. Next, GGAGACCAUACUAUACAACCUACUAGGUCA: 0.00366 ± 0.0023; GGAGAGGAUACUAUACAACCUUGAACCUCA: 0.00408 ± 0.004.

As to GGAGAGGAUACUUAUACAACCUACUACCUCA, the “pre-steady-state target cleavage rate” value worked out at 0.112 ± 0.045.

Regarding GGAGAGGAUACUAUACAACGUACUACCACA, the “pre-steady-state target cleavage rate” value stood at 0.00287 ± 0.0018. Next, GGAGACCAUACUAUACAUCCUACUACCACA: 0.00302 ± 0.0024. The result for GGAGACCAUACUAUACAACUUACUACCUCA reads 0.00338 ± 0.0027; that for GGAGACCUUACUAUACAACGCUACUACCUCA, 0.00566 ± 0.0038.

Take GGAGAGGAUACUAUACAACCAAGUACCUCA: the “pre-steady-state target cleavage rate” value was determined as 0.00282 ± 0.002. The result for GGAGAGGAUACUGUACAACCUACUACCUCA reads 0.0789 ± 0.029; that for GGAGUGGAUACUAUACAACCUACUCCUCA, 0.00475 ± 0.0027; that for GGAGACCUUACUAUACAACCUUCUACCUGA, 0.00341 ± 0.0028. Next, “GGAGACCUAUGAUAUGUUGGUACUACCUCU [g2:g10:cont:t1U]”: less than 0.0001; GGAGUGGAUACUAUACAACCUACUUCCUGA: 0.00267 ± 0.0023. As for GGAGACGAUACUAUACAACCUACUACUCA, the “pre-steady-state target cleavage rate” value worked out at 0.00549 ± 0.0025. The result for GGAGACGAUACUAUACAACCAACUAGCUCA reads 0.00457 ± 0.0027; that for GGAGACCUAUCUACACAACCUACUACCUCA, 0.00358 ± 0.0034; that for GGAGUGGAUACUAUACAACCAUGUACCUCA, 0.00412 ± 0.0026. Next, GGAGAGGAUACUAUACUAACCUACUACCUCA: 0.0128 ± 0.007; GGAGACGAUACUAUACAACCUACUUCCACA: 0.00373 ± 0.0021.
